Hit rate of the full screen: of about 330,000 compounds, about 980 (0.3%) were called active.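 How the source made its calls: active means percent response vs DMSO below 50%; inconclusive means fewer than 70 events counted for the yeast strain; inactive means the rest.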 Many of the other results were omitted from the sample, so actives are more common in it than they were.

This assay can be described thus: RPL19A-GFP expression modulators in yeast, primary screen, cell-based, S. cerevisiae, multiplex flow cytometry, MLPCN (AID 2025).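 Further: median channel GFP fluorescence of the barcoded RPL19A-GFP strain; ratio of sample median GFP to plate DMSO average so 100% = DMSO; lower means less RPL19A-GFP as with rapamycin TOR inhibition.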 As to conditions: S. cerevisiae RPL19A-GFP strain, 3 h, at 10 µM, active compounds read low.
Consider `Cc1cccc2c(CCN)c[nH]c12`, for which the percent response vs DMSO was 101% (inactive).

`NCCc1c[nH]c2ccc(O)cc12`: the percent response vs DMSO is 32.1% [may fluoresce violet] (active).

For the molecule `C/C(CCc1c[nH]c2ccccc12)=N\O`, the percent response vs DMSO is 100% (inactive).

Take `OCC#CC[N+]1(CC#Cc2ccccc2)CCCC1`: the percent response vs DMSO was 99.6% (inactive). Turning to `OC1/C(=C/c2ccc(C(F)(F)F)cc2)N2CCC1CC2` (stereo not given), the percent response vs DMSO was 97.2% (inactive).

Values taken from PubChem BioAssay AID2025 (NMMLSC, 2009).
